Measured values reported in PubChem BioAssay AID1159580 (chemical genetic matrix, 2015).
Where “and” joins values, the source holds several entries; their conditions need not be identical. Equal values may be shown once. Hit rate of the full screen: of about 5,500 compounds, about 2,000 (36%) were called active. About 18% were inconclusive and are not listed. No stated cut-off is given here; in the data, active means normalized growth mostly below about 0.91 (no sharp cut-off); inconclusive means no clear call, values can overlap the other calls; inactive means mostly above about 0.92. Some of the results follow.

Test: chemical genetic growth profiling, strain panel (AID 1159580);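 further: tested at 20 µM; growth read once vehicle control cultures reached saturation at 30 °C; 1 = growth at the plate median or of vehicle wells; lower values mean less growth of the strain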
Details: S. cerevisiae deletion strains, growth OD

Measured: normalized growth

CC(C)(C)NCC(O)COc1cccc2c1C[C@H](O)[C@H](O)C2 (stereo not given in full)
inactive: locus YAL021C, strain ccr4, active compounds read low 0.99 | locus YAL026C, strain drs2, active compounds read low 1.01 | locus YAL030W, strain snc1, active compounds read low 0.995 | locus YBL061C, strain skt5, active compounds read low 1 | locus YBR009C, strain hhf1, active compounds read low 0.999 | locus YBR021W, strain FUR4, active compounds read low 1.03 | locus YBR023C, strain chs3, active compounds read low 1.01 | locus YBR171W, strain sec66, active compounds read low 1.01 | locus YBR229C, strain ROT2, active compounds read low 1.01 | locus YBR231C, strain swc5, active compounds read low 1 | locus YBR279W, strain paf1, active compounds read low 1 | locus YCL011C, strain gbp2, active compounds read low 1 | locus YCL016C, strain dcc1, active compounds read low 1 | locus YCL029C, strain bik1, active compounds read low 0.997 | locus YCL061C, strain MRC1, active compounds read low 1.01 | locus YCL069W, strain vba3, active compounds read low 1 | locus YCR088W, strain abp1, active compounds read low 1 | locus YDL005C, strain med2, active compounds read low 1.01 | locus YDL035C, strain GPR1, active compounds read low 0.983 | locus YDL040C, strain nat1, active compounds read low 0.999 | locus YDL074C, strain BRE1, active compounds read low 1.06 | locus YDL101C, strain DUN1, active compounds read low 0.999 | locus YDL134C, strain PPH21, active compounds read low 1 | locus YDL185W, strain tfp1, active compounds read low 0.96 | locus YDL192W, strain arf1, active compounds read low 0.982 | locus YDR001C, strain nth1, active compounds read low 1.01 | locus YDR069C, strain doa4, active compounds read low 1 | locus YDR101C, strain arx1, active compounds read low 1.05 | locus YDR137W, strain rgp1, active compounds read low 1.01 | locus YDR150W, strain NUM1, active compounds read low 0.992 | locus YDR159W, strain sac3, active compounds read low 1 | locus YDR162C, strain NBP2, active compounds read low 0.964 | locus YDR195W, strain ref2 0.999 | locus YDR297W, strain sur2, active compounds read low 1 | locus YDR318W, strain mcm21, active compounds read low 0.979 | locus YDR334W, strain swr1, active compounds read low 1.02 | locus YDR335W, strain msn5, active compounds read low 1 | locus YDR388W, active compounds read low 0.989 | locus YDR392W, strain spt3, active compounds read low 1.01 | locus YDR502C, strain sam2, active compounds read low 0.99 | locus YEL003W, strain gim4, active compounds read low 1 | locus YEL037C, strain rad23, active compounds read low 1.01 | locus YEL061C, strain CIN8 (second series), active compounds read low 1.01 | locus YEL061C, strain CIN8, active compounds read low 0.999 | locus YER015W, strain faa2, active compounds read low 0.999 | locus YER016W, strain bim1, active compounds read low 1.01 | locus YER110C, active compounds read low 0.976 | locus YER111C, strain swi4, active compounds read low 1 | locus YER155C, strain BEM2 (second series), active compounds read low 0.997 | locus YER155C, strain BEM2, active compounds read low 0.999 | locus YER167W, strain BCK2, active compounds read low 0.996 | locus YFR010W, strain ubp6, active compounds read low 1.02 | locus YGL078C, strain dbp3, active compounds read low 0.989 | locus YGL086W, strain mad1, active compounds read low 1.02 | locus YGL167C, strain pmr1, active compounds read low 1 | locus YGL173C, strain kem1, active compounds read low 1.01 | locus YGL227W, strain vid30, active compounds read low 1.01 | locus YGL240W, strain doc1, active compounds read low 1 | locus YGL248W, strain PDE1, active compounds read low 1.01 | locus YGL253W, strain hxk2, active compounds read low 1.02 | locus YGR135W, strain pre9, active compounds read low 0.951 | locus YGR229C, strain SMI1, active compounds read low 0.989 | locus YGR252W, strain gcn5, active compounds read low 0.986 | locus YHR013C, strain ard1, active compounds read low 1.03 | locus YHR027C, strain rpn1, active compounds read low 1 | locus YHR030C, strain SLT2, active compounds read low 0.992 and 1.02 | locus YHR079C, strain IRE1 (second series), active compounds read low 0.987 | locus YHR079C, strain IRE1, active compounds read low 1.01 | locus YHR094C, strain hxt1, active compounds read low 0.995 | locus YHR129C, strain ARP1, active compounds read low 0.991 | locus YHR142W, strain chs7, active compounds read low 1.01 | locus YHR200W, strain rpn10, active compounds read low 0.987 | locus YIL066C, strain RNR3, active compounds read low 1 | locus YIL073C, strain SPO22, active compounds read low 0.883 | locus YIL125W, strain kgd1, active compounds read low 0.998 | locus YIR030C, strain dcg1, active compounds read low 0.984 | locus YJL092W, strain hpr5, active compounds read low 1.01 | locus YJL095W, strain BCK1 (second series), active compounds read low 1.01 | locus YJL095W, strain BCK1, active compounds read low 1.02 and 1.04 | locus YJL115W, strain asf1, active compounds read low 1.02 | locus YJL129C, strain trk1, active compounds read low 1 | locus YJL134W, strain LCB3, active compounds read low 0.989 | locus YJL154C, strain vps35, active compounds read low 0.995 | locus YJL164C, strain tpk1, active compounds read low 1 | locus YJL166W, strain qcr8, active compounds read low 1 | locus YJL168C, strain set2, active compounds read low 1 | locus YJL187C, strain SWE1 (second series), active compounds read low 1.01 | locus YJL187C, strain SWE1, active compounds read low 1.01 | locus YJR043C, strain POL32, active compounds read low 1 | locus YJR066W, strain TOR1, active compounds read low 1
